Data taken from PubChem BioAssay (Tox21).
Results filed as inconclusive are left out. Entries that show only a call come without a potency. Values without a mark were called inactive. Calls of active or inactive are those of the source. Calls come from the whole dose curve; as a rule, active = well fitted activation curve with a large enough effect in the repeat runs; inconclusive = weak or mixed curves; inactive = flat fitted curve, though single readings scatter.

Experiment: A CellTox Green Cytotoxicity Assay to monitor cytotoxicity in HEK293 cells - 40 hour (AID 1224871); note: nearly all actives have a fitted effect of over 45% in size
Settings: CellTox Green fluorescence; series mostly up to 76.8 µM
Text: National Center for Advancing Translational Sciences [NCATS]
NIH Chemical Genomics Center [NCGC]
U.S. Environmental Protection Agency [EPA]
National Institutes of Environmental Health Sciences [NIEHS]
National Toxicology Program [NTP]
Cell-based models are critical for drug discovery. Determining the natural cytotoxic effects resulting from test compounds is an essential research activity. A CellTox Green Cytotoxicity Assay to monitor cytotoxicity in real time of continues cell culture during 40 hours of the compound treatment was used to screen Tox21 10K library compounds in Hek293 cells. CellTox Green Cytotoxicity Assay is a nonlytic, homogeneous, biofluorescent method to measure cytotoxicity in cell culture after experimental manipulation. The assay system uses a proprietary asymmetric cyanine dye that is excluded from viable cells but preferentially stains the dead cell's DNA. […] Viable cells produce no appreciable increases in fluorescence. Therefore, the fluorescence signal produced by the binding interaction with dead cell DNA is proportional to cytotoxicity.
The mixture of Hek293 cell suspension and reagents were dispensed at 600cells/6 ul/well in 1536-well tissue culture treated black solid bottom plates using a Multidrop dispenser. After the assay plates were incubated at a 37 C/5% CO2 incubator for 5 hours, 23 nL of compounds dissolved in DMSO, positive and negative controls was transferred to the assay plate by a pintool work station. The plates were incubated at 37 C for 40 hours. The fluorescence intensity were measured at 0h, 8h, 16h, 24h, 32h and 40h time points using ViewLux plate reader during compound treatment.
Potency is the fitted concentration of half-maximal effect.

Compound | Potency | cytotoxicity increase
CCCCSCCCC | inactive | 
Cc1cc(-c2ccccc2)nnc1NCCN1CCOCC1 | inactive | 
C=CCCCCCCCCC(=O)OCCCC | inactive | 
CC(CO)(CO)CO | inactive | 
COc1cc2c(cc1OC)C(=O)C(CC1CCN(Cc3ccccc3)CC1)C2 (stereo not given) | inactive | 
N[C@@H](CSCCCO)C(=O)O |  | -5.88% [at 15.8 µM]
O=C1c2ccccc2C(=O)c2cc(Cl)ccc21 |  | -5.31% [at 6.97 µM]
Cc1cccc(Cl)c1 | inactive | 
OCC(O)CN1CCN(c2ccccc2)CC1 (stereo not given) | inactive | 
O=NN(CCCl)C(=O)NC1CCCCC1 | inactive | 
CCN1CCCC1CN (stereo not given) | inactive | 
Cc1c(N)cccc1Cl | inactive | 
CCCSSCCC | inactive | 
CCC(C)OC(C)CC (stereo not given) | inactive | 
C[Si]1(C)O[Si](C)(C)O[Si](C)(C)O[Si](C)(C)O[Si](C)(C)O1 | inactive | 
CC(C)C[C@@H]1[C@H](c2ccccc2)OC(=O)N1CCCN1CCCCCC1 | inactive | 
CCOc1ccccc1OCC1CNCCO1 (stereo not given) | inactive | 
C=CCSSCCC | inactive | 
CCCCCCCCCCCCCBr | inactive | 
C=C(C)[C@@H]1CC=C(C)C(=O)C1 | inactive | 

Compound | Potency | cytotoxicity increase
CCn1cc(C(=O)O)c(=O)c2cnc(N3CCCC3)nc21 |  | 3.57% [at 6.97 µM]
O=C(O)CONC(=O)c1ccccc1 | inactive | 
CC(=O)CC(=O)OC(C)(C)C | inactive | 
CCCC(=O)Nc1ccc(OCC(O)CNC(C)C)c(C(C)=O)c1 (stereo not given) | inactive | 
Nc1nc(-c2ccccc2)c(Br)c(=O)[nH]1 | inactive | 
C/C(CC(C)C)=N\O | inactive | 
CC(C)CCOC(=O)c1ccccc1 | inactive | 
CC1=C(C(=O)O)N2C(=O)[C@@H](NC(=O)[C@H](N)C3=CCC=CC3)[C@H]2SC1 | inactive | 
CC/C=C\CCOC(=O)c1ccccc1O | inactive | 
Cc1ncc([N+](=O)[O-])n1CC(C)O (stereo not given) | inactive | 
CC1=C(O)C(=O)C(C)O1 (stereo not given) | inactive | 
C#CCN[C@@H]1CCc2ccccc21 | inactive | 
C=Cc1ccc(C(C)(C)C)cc1 | inactive | 
COc1cc(/C=C/C(N)=O)cc(OC)c1OC | inactive | 
CCCC(CC)c1ccccc1 (stereo not given) | inactive | 
CCCCCCCCCOC(=O)CCCCC(=O)OCCCCCCC | 24.5 µM (active) | 
Cc1c(Cl)cccc1Cl | inactive | 
CCC/C=C(\C=O)CC | inactive | 
COc1cc(OC)nc(O[C@H](C(=O)O)C(OC)(c2ccccc2)c2ccccc2)n1 | inactive | 
COc1c2occc2c(OC)c2c(=O)cc(C)oc12 | inactive | 
